Source: PubChem BioAssay (Tox21)
Values without a mark were called inactive. Records with an inconclusive call do not appear. Activity calls are given as the source filed them. Unless noted, calls follow the shape of the dose curve; as a rule, active = well fitted curve in the direction sought with a large enough effect in the repeat runs; inconclusive = weak or mixed curves; inactive = no such curve, though single readings can be large; an effect the other way counts as inactive or inconclusive.

test system: not listed separately; experiment: qHTS assay to identify small molecule agonists of the estrogen receptor beta (ER-beta) signaling pathway - cell viability counter screen (AID 1259380); settings: ER-beta-bla HEK293T viability, CellTiter-Glo luminescence, 16 h; series mostly up to 92.4 µM; activity change, negative = cytotoxicity: at the top concentration; also: nearly all actives have a fitted effect of over 30% in size; also: potency is read from the fitted curve at half-maximal effect
Outline: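 CellTiter-Glo read, 30 min RT, same wells as bla assay; cells ER-beta-UAS-bla HEK293T; 16 hr compound, 37C; medium 2% charcoal-stripped FBS.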
% is scaled to controls: 0 for no effect and ±100 for the full control effect.

Structure (SMILES) | activity change, negative = cytotoxicity | Potency
C=CC(=O)[O-].C=CC(=O)[O-].[Zn+2] | 0.939% | –
CN1C(=O)N(c2ccccc2Br)Cc2cnc(Nc3ccc4c(c3)OCC(CO)O4)nc21 (stereo unspecified) | – | 34.4 µM (active)
CN(C(=O)CN(CCO)CC(=O)N(C)C(C)(C)Cc1ccccc1)C(C)(C)Cc1ccccc1 | 2.31% [at 42.5 µM] | –
CCOC(=O)c1ccccc1C(=C1C=C(Br)C(=O)C(Br)=C1)c1cc(Br)c(O)c(Br)c1 | – | 57.5 µM (active)
CCOC(=O)[C@H](CCc1ccccc1)N[C@@H](C)C(=O)N(CC(=O)O)C1Cc2ccccc2C1 | – | 6.68 µM (active)
CC(=O)NC1(c2cccc(F)c2)CCN(CC[C@@]2(c3ccc(Cl)c(Cl)c3)CN(c3ccccc3)C(=O)CO2)CC1 | – | 24.4 µM (active)
Brc1cc2ccccc2c2ccccc12 | – | 30.9 µM (active)
CN1CCCN=C1COC(=O)C(O)(c1ccccc1)C1CCCCC1 (stereo unspecified) | -2.44% [at 42.5 µM] | –
O=C1c2ccccc2C(=O)N1CCc1noc(-c2ccc(CN3CCCCCC3)s2)n1 | – | 3.15 µM (active)
OCCN1CCN(CCCN2c3ccccc3Sc3ccc(Cl)cc32)CC1 | – | 23.7 µM (active)
C[C@H]1c2cccc(O)c2C(O)=C2C(=O)[C@]3(O)C(O)=C(C(N)=O)C(=O)[C@@H](N(C)C)[C@@H]3[C@@H](O)[C@@H]21 | -12.6% [at 42.5 µM] | –
CCC(=O)C1CC(C(C)C)CC=C1C (stereo unspecified) | -1.06% | –
CN1CC(=O)N2[C@H](c3ccc4c(c3)OCO4)c3[nH]c4ccccc4c3C[C@@H]2C1=O | -1.49% [at 42.5 µM] | –
COc1cc(N)c(Cl)cc1C(=O)NC1CCN(CCCOc2ccc(F)cc2)CC1OC (stereo unspecified) | – | 5.96 µM (active)
O=C=Nc1ccc(Cl)c(Cl)c1 | – | 47.8 µM (active)
N#[N+]c1ccc2c(S(=O)(=O)[O-])cccc2c1O | 2.91% | –

Structure (SMILES) | activity change, negative = cytotoxicity | Potency
C=C1c2cccc(O)c2C(O)=C2C(=O)[C@]3(O)C(O)=C(C(N)=O)C(=O)[C@@H](N(C)C)[C@@H]3[C@@H](O)[C@H]12 | -4.01% [at 42.5 µM] | –
CC/C=C1/OC(=O)c2ccccc21 | 7.18% | –
CN1CCCC(n2nc(Cc3ccc(Cl)cc3)c3ccccc3c2=O)CC1 (stereo unspecified) | – | 26.6 µM (active)
CC1=C(Br)C(=O)C(Br)=C/C1=C(/c1ccccc1S(=O)(=O)O)c1cc(Br)c(O)c(Br)c1C | -0.717% [at 42.5 µM] | –
CCOC(=O)c1ccc(OCCN2C[C@H](O)[C@@H](O)[C@H](O)[C@H]2CO)cc1 | 0.503% [at 42.5 µM] | –
C/C=C/C=C/C=O | 3.35% | –
CC1(C)S[C@@H]2[C@H](NC(=O)C(c3ccccc3)S(=O)(=O)O)C(=O)N2[C@H]1C(=O)O (stereo partly specified) | 14% [at 42.5 µM] | –
OCCOCC#CCOCCO | 10.4% | –
C=C(C)[C@@H]1CCC2=CCC[C@@H](C)[C@]2(C)C1 | -11.8% | –
CC(C)C[C@H](NC(=O)[C@H](CCc1ccccc1)NC(=O)CN1CCOCC1)C(=O)N[C@@H](Cc1ccccc1)C(=O)N[C@@H](CC(C)C)C(=O)[C@@]1(C)CO1 | – | 0.266 µM (active)
O=[N+]([O-])c1cc(C2CCCCC2)c(O)c([N+](=O)[O-])c1 | -10.4% | –
CCOC(C)=O | 4.03% | –
O=C(O)c1cccc(-c2noc(-c3ccccc3F)n2)c1 | – | 26.6 µM (active)
O=c1[nH]ncc2ccccc12 | 1.15% | –
COc1cc(C(=O)NC2CCN(C)CC2)ccc1Nc1ncc2c(n1)N(C1CCCC1)CC(F)(F)C(=O)N2C | – | 22.3 µM (active)
CC(CCC(=O)O)C(=O)O (stereo unspecified) | -1.38% | –

target: Androgen receptor (Homo sapiens) (UniProt P10275); experiment: qHTS assay to identify small molecule agonists of the androgen receptor (AR) signaling pathway in the presence of an antagonist (AID 1259381; calls by dose curve; also: nearly all actives have a fitted effect of over 15% in size); settings: MDA-kb2 MMTV-luciferase, AR agonist + nilutamide, 16 h; series mostly up to 92.4 µM; activation: at the top concentration
Outline: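 Test compounds at 15 concentrations were incubated for 16hr with MDA-kb2 reporter cells in presence of 3.0uM nilutamide (final). Signal: ONE-Glo luciferase luminescence.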

Sequence of Androgen receptor (Homo sapiens) (P10275 whole entry, looked up): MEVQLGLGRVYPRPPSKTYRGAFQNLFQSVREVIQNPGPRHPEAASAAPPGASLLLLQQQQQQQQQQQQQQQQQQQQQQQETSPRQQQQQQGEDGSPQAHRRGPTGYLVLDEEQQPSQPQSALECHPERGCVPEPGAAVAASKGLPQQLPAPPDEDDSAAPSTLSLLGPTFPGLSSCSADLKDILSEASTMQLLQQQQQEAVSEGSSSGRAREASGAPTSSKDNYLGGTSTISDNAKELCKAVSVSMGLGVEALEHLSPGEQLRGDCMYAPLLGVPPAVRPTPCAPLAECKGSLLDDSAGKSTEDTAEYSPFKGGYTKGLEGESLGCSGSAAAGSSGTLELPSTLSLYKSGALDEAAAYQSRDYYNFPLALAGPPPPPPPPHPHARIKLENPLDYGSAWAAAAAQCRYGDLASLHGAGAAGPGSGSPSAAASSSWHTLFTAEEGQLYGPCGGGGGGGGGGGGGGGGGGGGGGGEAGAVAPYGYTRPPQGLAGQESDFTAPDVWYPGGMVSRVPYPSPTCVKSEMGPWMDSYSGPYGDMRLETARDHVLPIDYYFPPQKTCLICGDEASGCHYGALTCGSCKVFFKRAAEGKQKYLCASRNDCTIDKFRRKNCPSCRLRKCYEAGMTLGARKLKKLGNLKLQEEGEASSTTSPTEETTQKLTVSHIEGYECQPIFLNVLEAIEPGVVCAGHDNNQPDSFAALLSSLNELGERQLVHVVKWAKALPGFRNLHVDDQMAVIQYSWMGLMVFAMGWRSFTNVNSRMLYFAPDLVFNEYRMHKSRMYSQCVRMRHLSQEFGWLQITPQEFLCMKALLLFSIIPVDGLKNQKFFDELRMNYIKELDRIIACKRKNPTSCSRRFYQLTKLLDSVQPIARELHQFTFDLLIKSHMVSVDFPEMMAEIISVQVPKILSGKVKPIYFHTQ

Structure (SMILES) | activation
CCC(=O)C1CC(C(C)C)CC=C1C (stereo unspecified) | -0.148%
CC/C=C1/OC(=O)c2ccccc21 | -0.414%
C/C=C/C=C/C=O | -1.83%
O=C(OCC(O)CO)c1ccccc1Nc1ccnc2cc(Cl)ccc12 (stereo unspecified) | -4.42% [at 42.5 µM]
C=C(C)[C@@H]1CCC2=CCC[C@@H](C)[C@]2(C)C1 | 0.0687%

test system: not listed separately; experiment: qHTS assay to identify small molecule antagonists of the estrogen receptor beta (ER-beta) signaling pathway - cell viability counter screen (AID 1259382); settings: ER-beta-UAS-bla HEK293T viability, CellTiter-Glo luminescence, 16 h; series mostly up to 92.4 µM; activity change, negative = cytotoxicity: at the top concentration; also: nearly all actives have a fitted effect of over 55% in size; also: potency is read from the fitted curve at half-maximal effect;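 as to activity change, negative = cytotoxicity: HEK293T cells carrying ER-beta-UAS-bla reporter stimulated with estradiol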
Outline: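 In this multiplexed counter screen, cells were seeded at 2,000 per well in medium with 2% charcoal-stripped FBS and incubated 6 hr before compound and 1nM final E2 were added. Sixteen hours later, ATP-based luminescence reported viability.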

Structure (SMILES) | activity change, negative = cytotoxicity | Potency
C=CC(=O)[O-].C=CC(=O)[O-].[Zn+2] | -2.42% | –
CN1C(=O)N(c2ccccc2Br)Cc2cnc(Nc3ccc4c(c3)OCC(CO)O4)nc21 (stereo unspecified) | – | 38.6 µM (active)
CCOC(=O)[C@H](CCc1ccccc1)N[C@@H](C)C(=O)N(CC(=O)O)C1Cc2ccccc2C1 | – | 11.9 µM (active)
CC(=O)NC1(c2cccc(F)c2)CCN(CC[C@@]2(c3ccc(Cl)c(Cl)c3)CN(c3ccccc3)C(=O)CO2)CC1 | – | 21.7 µM (active)
CN1CCCN=C1COC(=O)C(O)(c1ccccc1)C1CCCCC1 (stereo unspecified) | -6.25% [at 42.5 µM] | –
C[C@H]1c2cccc(O)c2C(O)=C2C(=O)[C@]3(O)C(O)=C(C(N)=O)C(=O)[C@@H](N(C)C)[C@@H]3[C@@H](O)[C@@H]21 | -7.05% [at 42.5 µM] | –
CCC(=O)C1CC(C(C)C)CC=C1C (stereo unspecified) | 2.73% | –
CN1CC(=O)N2[C@H](c3ccc4c(c3)OCO4)c3[nH]c4ccccc4c3C[C@@H]2C1=O | -1.21% [at 42.5 µM] | –
N#[N+]c1ccc2c(S(=O)(=O)[O-])cccc2c1O | 4.78% | –
C=C1c2cccc(O)c2C(O)=C2C(=O)[C@]3(O)C(O)=C(C(N)=O)C(=O)[C@@H](N(C)C)[C@@H]3[C@@H](O)[C@H]12 | -6.36% [at 42.5 µM] | –
CC1=C(Br)C(=O)C(Br)=C/C1=C(/c1ccccc1S(=O)(=O)O)c1cc(Br)c(O)c(Br)c1C | -7.24% [at 42.5 µM] | –
C/C=C/C=C/C=O | 1.81% | –
CC1(C)S[C@@H]2[C@H](NC(=O)C(c3ccccc3)S(=O)(=O)O)C(=O)N2[C@H]1C(=O)O (stereo partly specified) | 4.05% [at 42.5 µM] | –
OCCOCC#CCOCCO | 4.23% | –
C=C(C)[C@@H]1CCC2=CCC[C@@H](C)[C@]2(C)C1 | -8.24% | –
O=[N+]([O-])c1cc(C2CCCCC2)c(O)c([N+](=O)[O-])c1 | -9.14% | –
O=c1[nH]ncc2ccccc12 | -1.56% | –
COc1ccccc1Oc1c(NS(=O)(=O)c2ccc(C(C)(C)C)cc2)nc(-c2ncccn2)nc1OCCO | -24% [at 42.5 µM] | –
CC(CCC(=O)O)C(=O)O (stereo unspecified) | -7.19% | –
